# In PubChem BioAssay AID624351 (Southern Research Specialized Biocontainment Screening …, 2012):
# The whole screen tested about 2,400 compounds, of which about 1,400 (58%) were called active. The set was probably picked from earlier hits. The list shows a part of the results. A number with no mark means an inactive call.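 The calls were made as follows: active = inhibition of 30% or more at any tested dose; inconclusive = primary hits over the limit that were never retested; inactive = the rest.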
# Experiment: coupled detection enzyme interference, dose response, artefact control for MgcRacGAP inhibitor project, biochemical, coupled enzyme counter-screen (AID 624351);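 also: signal is the ADP detection kit reading of free GDP without any GAP enzyme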;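 as to inhibition: 0% = median positive control wells and 100% = median negative control wells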
# Conditions: ADP Hunter coupled enzyme counter-screen, fluorescence, no MgcRacGAP; series mostly up to 80 µM; inhibition: at the top concentration
SMILES,IC50,inhibition
COC1=C/C(=C/c2c(N)n3cc(C)sc3nc2=O)C=CC1=O,82 µM (active),
COc1cc(CN2CCC(C(=O)N3CCN(c4ccccc4F)CC3)CC2)ccc1O,,20.6%
O=C(COC(=O)c1c2c(nc3ccccc13)/C(=C/c1ccco1)CC2)NC1CCCC1,,-13.5%
Nc1c(/C=C2/C=CC(=O)C(O)=C2)c(=O)nc2sc(CC(=O)N3CCCC3)nn12,59.4 µM (active),
C#CCOCCOCCOCCNc1nc(N2CCN(C(=O)[C@H](CCCCN)n3cc(CN)nn3)CC2)nc(N2CCN(C(=O)[C@H](CCC(=O)O)n3cc([C@@H](N)CCCCN)nn3)CC2)n1,,0.72%
CS/C(=N\S(=O)(=O)c1cccs1)NC(=O)CSc1nc2ccccc2s1,,4.26%
Cc1cccn2c(=S)[nH]nc12,13.4 µM (active),
CN(C)C=Nc1ccc2nc3c(cc2c1)[nH]c1ccccc13,,-11.8%
COc1cc(/C=N/NC(=O)Cn2nnc3ccccc32)ccc1O,20.7 µM (active),
O=C(COc1ccccc1C(=O)N/N=C\c1ccc(O)c(O)c1)N/N=C/c1ccc(O)c(O)c1,28.8 µM (active),
COc1ccc(CN2CCN(Cc3ccc(C(F)(F)F)cc3)CC2)cc1,,23.6%
CCN1CCN(CC(O)COC(c2ccccc2)c2ccccc2C)CC1 (stereo not drawn),,27%
Cc1cc(O)c(C)c(O)c1/C=N/NC(=O)c1cccnc1,77.5 µM (active),
CN(C(=S)NC(=O)C1CC1)c1ccc(O)cc1,,3.76%
COc1ccc(NC2CCCN(C(=O)CCN3CCCO3)C2)cc1 (stereo not drawn),,27.3%
Cn1c(N/N=C/c2c[nH]c3ccccc23)nc2ccccc21,40.6 µM (active),
COc1ccc(NCCC#N)cc1,82.2 µM (active),
N#CCCN(CCC#N)c1nncs1,,3.07%
O=C1NC2c3c(I)sc(I)c3C(=O)C2O1 (stereo not drawn),,-1.56%
O=C(Nc1ccc(O)cc1)c1cc2ccccc2c(=O)s1,30.1 µM (active),
O=C(COC(=O)COc1ccc(Nc2ccccc2)cc1)NCc1ccco1,79.9 µM (active),
CCOc1cc(/C=N/NC(=O)CN2CCCCC2)ccc1O,55.5 µM (active),

SMILES,IC50,inhibition
Nc1ccc(C(=O)N/N=C/c2ccc(N3CCOCC3)s2)cc1,19.5 µM (active),
COc1ccc(NC2CCCN(C(=O)CSc3ccccc3)C2)cc1OC (stereo not drawn),68.5 µM (active),
COc1cc(/C=N/NC(=O)C(=O)NCC2CCCO2)ccc1O (stereo not drawn),31.2 µM (active),
Cc1nc2ccccc2nc1N/N=C/c1ccc(O)cc1,30.5 µM (active),
NC(N)=N/N=C/c1ccc(Cl)cc1Cl,,14.4%
Cc1cc(C)c2nc(C)cc(N/N=C/c3ccc(O)cc3)c2c1,32.9 µM (active),
COc1cc(/C(C)=N/NC(=O)Cc2c(C)[nH][nH]c2=O)ccc1O,70.3 µM (active),
O=c1c(-c2ccccc2)c[nH]n1-c1cccc([N+](=O)[O-])c1,41.6 µM (active),
COc1ccccc1NS(=O)(=O)c1cc(N)ccc1N1CCCC1,75.2 µM (active),
O=C(Nc1ccccc1Cl)Oc1ccc(-c2ccccc2)cc1,14.1 µM (active),
COc1ccc(CN2CCN(Cc3ccccc3F)CC2)c(OC)c1,,27.5%
O=C(CNCC1CCCO1)Nc1ccc(N2CCCCCC2)cc1 (stereo not drawn),,29.8%
CCc1ccc(NC(=O)CNCc2ccc(OC)c(OC)c2)cc1,,17.8%
CCOc1cc(/C=N/NC(=O)CCCC(=O)NC2CCCCC2)ccc1O,62.2 µM (active),
O=c1ccn(-c2ccccc2)[nH]1,51.3 µM (active),
CC1=NN(c2cccc(C(=O)O)c2)C(=O)/C1=C\C=C\c1ccco1,,5.84%
COc1ccc(NC(=O)CNCc2cccs2)c(OC)c1,,14.5%
Cc1cc(/C=C2\SC(=S)NC2=O)cc(C)c1O,29.1 µM (active),
c1cc2c(cc1CNc1ccc(N3CCOCC3)cc1)OCO2,4.31 µM (active),
CSc1nc(=S)c2[nH]c(=S)[nH]c2[nH]1,,13.2%
Oc1ccc(Nc2ccnc3cc(Cl)ccc23)cc1,26.3 µM (active),
CC(=O)NC(Nc1c(C)n(C)n(-c2ccccc2)c1=O)C(Cl)(Cl)Cl (stereo not drawn),,-1.5%

SMILES,IC50,inhibition
O=C(c1ccccc1)c1ccc(C(=O)N2CCN(c3ccc(O)cc3)CC2)cc1,39 µM (active),
C=CCn1c(SCC(=O)c2ccc(O)c(O)c2)nnc1-c1cccc(OC)c1,68 µM (active),
CN1/C(=C\C=N\NC(=O)c2ccc(O)cc2)C(C)(C)c2ccccc21,74.4 µM (active),
COc1ccc(N2CCCC2)c(NC(=O)c2ccc([N+](=O)[O-])o2)c1,,-8.67%
COc1cc(/C=N/NC(=O)c2ccc(=O)[nH]n2)ccc1O,26.3 µM (active),
O=C1/C(=C/c2ccc(O)c(O)c2)Oc2cc(O)ccc21,28.2 µM (active),
CCOc1ccccc1CN(CCc1ccc2c(c1)OCO2)Cc1ccccn1,,17.6%
C=CCn1c(SCC(=O)Nc2ccc(O)cc2)nc2sc(CC)cc2c1=O,37.1 µM (active),
Cc1ccc(S(=O)(=O)Nc2nsc(N)n2)cc1,,4.63%
CCOc1cc(/C=C2/NC(=O)N(Cc3ccccc3F)C2=O)ccc1O,50 µM (active),
CCN(CC(=O)Nc1cc(Cl)ccc1OC)CC(=O)NC1CCS(=O)(=O)C1 (stereo not drawn),,19.5%
Cc1ccc(S(=O)(=O)N[C@H](C(=O)OCn2nnc3ccccc3c2=O)C(C)C)cc1,,1.81%
CCCCCCCCCCCCCCCC[N+](C)(C)Cc1ccc(F)cc1,,-9.92%
COc1ccc(NC2CCCN(C(=O)CCc3cccc(F)c3)C2)cc1 (stereo not drawn),72.9 µM (active),
CN(C)c1ccc(N=Cc2nc(-c3ccccc3)oc2OC(=O)c2cccc(Cl)c2)cc1,,12.6%
COc1cc(/C=c2\sc3n(c2=O)CCCN=3)ccc1O,17.7 µM (active),
Cc1ccc(NCc2ccco2)cc1C,,-4.65%
CCc1ccc(OCCOCCN2CCN(C)CC2)cc1,,19.5%
Cc1ccc2nc(/C(C#N)=C/c3ccc(O)c(O)c3)[nH]c2c1,26.8 µM (active),
O=C(O)c1cc(N2C(=O)C=CC2=O)cc(N2C(=O)C=CC2=O)c1,,7.56%
Cc1sc2ccc3sccc3c2[n+]1C,,0.22%
COc1cc2c(CCNC(C)=O)c[nH]c2cc1O,50.7 µM (active),

SMILES,IC50,inhibition
COc1ccc2oc(=O)c(C(=O)Oc3ccc(NC(C)=O)cc3)cc2c1,,24.9%
COc1ccc(C(=O)N2CCN(C3CCN(Cc4ccccc4)CC3)CC2)cc1OC,,21.6%
COc1cccc(Oc2cn[nH]c2-c2ccc(O)cc2O)c1,52.5 µM (active),
COc1ccc(C2CC(c3ccc4ccccc4c3)=NN2C(=O)CNC2CCCCC2)cc1 (stereo not drawn),,8.63%
COCC(C)NCc1ccccc1C (stereo not drawn),,17.2%
COc1ccc(CN2CCN(Cc3cccc(F)c3)CC2)cc1OC,,13%
CCN1CCN(Cc2ccc(NC(=O)c3ccc(C)c(/C=C/c4cnc(Nc5cc(N6CCNCC6)nc(C)n5)cn4)c3)cc2C(F)(F)F)CC1,,-0.63%
CCCS(=O)(=O)N1CCN(C2CCC(C)CC2)CC1 (stereo not drawn),,15.8%
COc1ccc(NC(=O)c2ccc(NC(=O)CN3CCN(c4ccc(O)cc4)CC3)cc2)cc1,76.7 µM (active),
CCOc1ccc(N)cc1OC,43.1 µM (active),
CC(C(=O)N(C)Cc1ccccc1)N1CCN(C/C=C/c2ccccc2)CC1 (stereo not drawn),,18%
CN1C(=O)/C(=C/C=C2/CCCN2C)N(C)C1=S,24.6 µM (active),
COc1ccc(NC2CCCN(C(=O)c3cccc(N(C)C)c3)C2)cc1 (stereo not drawn),74.8 µM (active),
CC1CC(C)(C)N(C(=O)CN2CCN(C)CC2)c2ccccc21 (stereo not drawn),,23.8%
N/C(=N\N=C\c1ccc(O)cc1)c1nonc1N,31.1 µM (active),
CC(=O)Oc1ccc([N+](=O)[O-])cc1N1C(=O)c2ccccc2C1=O,,9.3%
Cc1c(-c2ccccc2)sc(N)c1C(=O)N1CCOCC1,41.6 µM (active),
CN1CCN(C=NC2=NN(c3cccc(C(F)(F)F)c3)CC2)CC1,34.1 µM (active),
Cc1cccc(N2C(S)=C(C#N)C(=O)NC2c2ccco2)c1 (stereo not drawn),,6.59%
COc1ccc(CN(C)CCc2ccccn2)cc1OC,,20.1%
COc1ccc(Br)cc1CN1CCC(N2CCCC2)CC1,,23.7%
COc1cc(/C=N\NC(=O)CNC(=O)c2cccc([N+](=O)[O-])c2)ccc1O,18.4 µM (active),

SMILES,IC50,inhibition
O=C1CCCC/C1=C\Nc1ccc(O)cc1,13.3 µM (active),
COc1cc(OC)c(OC)cc1CN1CCN(Cc2ccc(SC)cc2)CC1,,26%
COCc1cc(C)nc(OCC(=O)N/N=C/c2ccc(O)cc2)c1C#N,79.7 µM (active),
O=C(/C=C/c1ccco1)NC(=S)Nc1ccc(C(=O)O)cc1,,-1.18%
CCOc1cc(/C=N/Nc2nc(=O)[nH]nc2C)ccc1O,43.9 µM (active),
O=C(Nc1ccc(O)cc1)c1ccc(C(=O)c2ccccc2)o1,26.1 µM (active),
Nc1cc(Cc2ccccc2)ccc1O,24.1 µM (active),
C/C(=N\NC(=O)c1ccc(O)cc1)c1ccc2c(c1)Nc1ccccc1S2,41.1 µM (active),
COc1ccccc1CNCC(=O)NCc1ccc(C)cc1,,16.4%
COc1cc(OC)c2cc[nH]c2c1,80.5 µM (active),
Cn1c(-c2cccc([N+](=O)[O-])c2)cnc1NCc1cccc([N+](=O)[O-])c1,,22.6%
O=c1oc2cc(O)ccc2c2oc3cc(O)ccc3c12,54.1 µM (active),
CCN(CC)c1ccc(N=Cc2c(C)[nH]c3ccccc23)cc1,41.6 µM (active),
O=C1NN(c2ccc(Br)cc2)C(=O)/C1=C\c1ccc(O)cc1O,,29.1%
Cc1ccc(C2CC(=O)N3CN(c4ccc(Br)cc4)CSC3=C2C#N)o1 (stereo not drawn),,-7.2%
COc1ccc(/C=N/NC(=O)c2cc[n+]([O-])cc2)cc1O,35.3 µM (active),
COc1cc(CN2CCC(C(=O)N3CCCC(C)C3)CC2)cc(Br)c1O (stereo not drawn),,13.1%
Cc1c(Cl)sn(-c2ccc(Cl)cc2)c1=O,,9.28%
COc1cc(/C=C2\C(=O)N(C)C(=S)N2C)ccc1O,30.2 µM (active),
O=C1C(=Cc2ccco2)CCC1=Cc1ccco1,,-16.6% [at 10 µM]
